Results: the supplement of paper PMC4962491
± gives the standard deviation of the averaged measurements. In all, about 1,600 compounds were measured (“mitochondrial oxygen consumption rate normalised to cell number, Z score over the library”: median about 0.065, lowest 2% from about -2.2 on). This excerpt belongs to a sample that is enriched for the lowest values.

system: FaDu; experiment: mitochondrial oxygen consumption rate normalised to cell number, Z score over the library; higher = higher oxygen consumption (negative = OCR reduction); conditions: treatment time 24 h; assay medium: 5 mM galactose, 5 mM pyruvate, 4 mM glutamine; 10 µM
Method: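 Primary screen: FaDu cells were incubated 24 h with Pharmakon 1600 / TDI oncology set compounds at 2 or 10 uM. Mitochondrial-specific OCR (basal minus 2 uM antimycin A) was measured on a Seahorse XF96 in assay medium with 5 mM galactose, 5 mM pyruvate and 4 mM glutamine, then corrected for Hoechst cell number and expressed as a Z score […]. Compounds that cut cell number by >66% were excluded. Two repeats.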

SMILES	mitochondrial oxygen consumption rate normalised
S=C=NCc1ccccc1	-4.7 ± 0.66
CN1CCN(C(=O)O[C@H]2c3nccnc3C(=O)N2c2ccc(Cl)cn2)CC1	-0.823 ± 0.029
CN(C)C(=S)SSC(=S)N(C)C	0.578 ± 0.018
CC(=O)Oc1ccc(Cl)c2cccnc12	-3.19 ± 0.57
CCNC1(c2cccs2)CCCCC1=O (stereo unspecified)	-0.924 ± 0.92
CNC(C)C(O)c1ccccc1 (stereo unspecified)	0.176 ± 0.34
CN(C)C(=O)Oc1cccc([N+](C)(C)C)c1	0.321 ± 1.4
C1CCc2nnnn2CC1	-0.625 ± 0.34
O=c1[nH]c(=O)n(Cl)c(=O)n1Cl	0.623 ± 1.2
O=c1[nH]c2ccccc2n1CCCN1CCC(n2c(=O)[nH]c3cc(Cl)ccc32)CC1	-0.0948 ± 0.24
O=c1[nH]c2ccccc2n1C1CCN(CCCC(c2ccc(F)cc2)c2ccc(F)cc2)CC1	-2.35 ± 0.37
Nc1ccc([As](=O)(O)O)cc1	0.928 ± 0.83
N.N.[Cl][Pt][Cl] [Cisplatin]	-0.167 ± 0.0067
N.N.[Cl][Pt][Cl]	0.355 ± 0.5
COc1cc([C@@H]2c3cc4c(cc3[C@H](O)[C@H]3COC(=O)[C@H]23)OCO4)cc(OC)c1OC	-0.645 ± 0.1
CCC1(CC)C(=O)C=CNC1=O	0.538 ± 1.2
CC[C@H]1CN2CCc3cc(OC)c(OC)cc3[C@@H]2C[C@@H]1C[C@H]1NCCc2cc(OC)c(OC)cc21	-5.13 ± 0.2
CCOC(=O)NC(=S)Nc1ccccc1NC(=S)NC(=O)OCC	-0.249 ± 0.0062
NCc1cccnc1	0.0684 ± 1.5
CC(=O)NC1CCSC1=O (stereo unspecified)	0.219 ± 0.66
COC(C)(C)CCC[C@H](C)C/C=C/C(C)=C/C(=O)OC(C)C	0.396 ± 0.11
